An excerpt weighted towards active compounds, which were near 12% of everything screened.
BAZ2B inh = blocks human BAZ2B; Potency, µM (series often up to 114 µM), for inactives: at the top dose activity change, negative = inhibition, usual class: inhibitors; AID 504333; Q9UIF8; AlphaScreen BAZ2B-H3K14Ac peptide displacement; hit rate 4.4% among 360,000; also: % is scaled to controls: 0 for no effect and ±100 for the full control effect; nearly all actives have a fitted effect of over 60% in size
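AlphaScreen displacement of biotin-H3(5-23)K14Ac peptide (50 nM final) from BAZ2B (50 nM final) in PBS pH 7.4, 0.01% Tween-20; complex preformed 30 min RT, then compounds (top 110 uM) 30 min RT, beads 20 min dark.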
PLK1 PBD inh = PLK1 (human) polo-box domain binding inhibition. Plk1 PBD binding of FITC phosphopeptide, fluorescence polarization. hit rate 2.8% among 360,000. Potency, µM, for the others: max response, negative = inhibition, hits mostly inhibitors. P53350; also: series mostly up to about 57 µM; % is scaled to controls: 0 for no effect and ±100 for the full control effect; nearly all actives have a fitted effect of over 65% in size
Target sequence (P53350 whole entry, looked up, the tested form may be a part): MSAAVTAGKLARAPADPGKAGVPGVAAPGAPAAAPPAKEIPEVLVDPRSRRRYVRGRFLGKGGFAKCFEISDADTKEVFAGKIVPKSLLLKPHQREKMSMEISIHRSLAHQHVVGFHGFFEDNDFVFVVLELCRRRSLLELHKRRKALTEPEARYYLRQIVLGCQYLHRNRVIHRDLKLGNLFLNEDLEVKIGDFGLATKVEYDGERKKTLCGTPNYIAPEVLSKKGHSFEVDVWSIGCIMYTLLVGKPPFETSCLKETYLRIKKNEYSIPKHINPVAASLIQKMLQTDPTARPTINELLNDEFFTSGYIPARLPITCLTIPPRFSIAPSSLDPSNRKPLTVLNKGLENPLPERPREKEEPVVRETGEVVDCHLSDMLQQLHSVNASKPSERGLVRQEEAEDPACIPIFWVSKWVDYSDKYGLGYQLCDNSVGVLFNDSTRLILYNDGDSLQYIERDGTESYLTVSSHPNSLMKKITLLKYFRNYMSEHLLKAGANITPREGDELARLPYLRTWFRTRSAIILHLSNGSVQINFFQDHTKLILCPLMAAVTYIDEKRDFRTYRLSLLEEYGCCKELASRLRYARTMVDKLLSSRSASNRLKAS
JMJD2A Tudor inh = inhibitors of human JMJD2A Tudor domain. hit rate 4.4% among 390,000. AlphaScreen JMJD2A-Tudor / H3K4me3 peptide binding. AID 504339. Potency, µM (highest dose often 114 µM), inactives show top-dose activity change, negative = inhibition, actives largely listed as inhibitors. O75164; also: % is scaled to controls: 0 for no effect and ±100 for the full control effect; nearly all actives have a fitted effect of over 50% in size
Sfp inh = inhibitors of Bacillus subtilis Sfp phosphopantetheinyl transferase. Q9F4F7. Biochemical Sfp PPTase activity, qHTS. hit rate 3.5% among 310,000. Potency, µM, for the others: largest response in the series, negative = inhibition, actives largely listed as inhibitors;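 also: the enzyme is Sfp with the accession as filed and its product quenches rhodamine fluorescence; 0% = enzyme reaction without inhibitor and -100% = no enzyme wells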
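Compounds were incubated with enzyme (final 15 nM) for 15 min at room temperature before substrate addition started the reaction. Fluorescence at 525 nm excitation, 598 nm emission was recorded immediately and after 30 minutes.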
HP1b binding inh = HP1-beta chromodomain-methylated histone interaction inhibition; P83916; AlphaScreen HP1-beta / biotin-H3K9me3 peptide binding; Potency, µM (highest dose often 114 µM), inactives show at the top dose activity change, negative = inhibition, actives largely listed as inhibitors; hit rate 0.56% among 390,000; also: nearly all actives have a fitted effect of over 70% in size
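AlphaScreen: HP1-beta (50 nM) preformed 30 min with biotin-H3(1-18)K9me3 peptide (50 nM) in PBS pH 7.4, 0.01% Tween-20. Compound added for 30 min at RT, then streptavidin donor/nickel chelate acceptor beads (10 ug/mL) for 30 min.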
G9a inh = G9a (human) methyltransferase inhibition; Q96KQ7; G9a H3K9 monomethylation, AlphaScreen, 2 h; Potency, µM (series often up to 102 µM), for the others: at the highest dose activity, negative = inhibition, actives largely listed as inhibitors; hit rate 8.8% among 350,000; AID 504332; also: % is scaled to controls: 0 for no effect and ±100 for the full control effect; nearly all actives have a fitted effect of over 75% in size
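G9a (20 nM) was preincubated 15 min with compound, then reacted 2 h at room temperature with 500 nM biotin-H3K9 peptide and 20 µM SAM. Monomethyl-H3K9 detected by AlphaScreen using anti-H3K9me1 antibody.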
Active calls of the source: *; ? = inconclusive; . = no result given; [ ] = another dose, or the depositor's remark. Calls follow the shape of the dose curve; as a rule, active = well fitted curve in the direction sought with a large enough effect; inconclusive = small, poorly fitted or top-dose-only effect, or another doubt; inactive = no such curve, though single readings can be large; an effect the other way counts as inactive or inconclusive. Potency is read from the fitted curve at half-maximal effect.

SMILES | BAZ2B inh | PLK1 PBD inh | JMJD2A Tudor inh | Sfp inh | HP1b binding inh | G9a inh
Cc1ccc(Cl)cc1NC(=O)CSc1nc2c(c(=O)[nH]1)CN(Cc1ccccc1)CC2 | -4% | . | -1% | . | 40% | -42%[59 µM]
CN(C)c1ccc(C(CNS(=O)(=O)c2ccc(F)cc2)N2CCCC2)cc1 (stereo not given) | ? | . | ? | . | 10% | -6%[59 µM]
N#Cc1ccc(CN2CCC3(CC2)CCN(C(=O)c2csnn2)CC3)cc1 | . | . | . | 11% | . | -8%[12.7 µM]
Cc1nc(Nc2ccccc2)c2nc(-c3ccccc3)n(CCCN3CCCCC3C)c2n1 (stereo not given) | . | . | . | 13% | . | .
COc1cc(CN2CCNC(=O)C2CC(=O)N(C)Cc2cccnc2)cc(OC)c1 (stereo not given) | -8% | 15µM* | ? | 15% | 22% | -9%[12.7 µM]
COc1ccc(NC(=O)CN(c2ccc(C)cc2)S(=O)(=O)c2cccc3nonc23)cc1OC | . | . | -33% | . | 6% | ?
Cc1onc(-c2ccccc2Cl)c1C(=O)Nc1nn[nH]n1 | 79µM* | -4% | 56µM* | -8% | 19% | -7%[59 µM]
COc1ccc(CN2CCNC(=O)C2CC(=O)N(C)CC2CCOCC2)cc1OC (stereo not given) | -16% | -1% | -4% | 3% | 32% | 79µM*
COc1cc(NC(=O)CN2CCN(C(=O)c3ccco3)CC2)c(C)cc1[N+](=O)[O-] | . | -7% | . | . | . | .
O=C(CSCCSCC(=O)c1ccco1)c1ccco1 | ? | . | . | 45µM* | . | 10µM*
O=C(CCCN1C(=O)S/C(=C\C=C\c2ccccc2)C1=O)Nc1ccc(C(=O)O)cc1 | 56µM* | ? | -19% | -6% | 1% | ?
COc1ccc2cc(C3CC(c4ccco4)=NN3C(=O)CCC(=O)O)c(Cl)nc2c1 (stereo not given) | -24% | -12% | -16% | 50µM* | 16% | ?
CCc1ccccc1OCCCCN1CCCCC1 | ? | 1% | 1.8µM* | -1% | ? | 40µM*
CN1CCN(C(=S)Nc2ccc([N+](=O)[O-])cc2)CC1 | ? | -17% | -20% | 89µM* | 19% | -11%[0.0925 µM]
CCOc1ccc(-c2cn3c(n2)sc2cc(C(=O)NCCCN4CCCCCC4)ccc23)cc1 | 16% | . | -7% | . | 58% | 7%[59 µM]
COc1ccc(S(=O)(=O)n2c([N+](=O)[O-])cnc2C)c(C)c1C | ? | -4% | -11% | 5% | 28% | .
CCOc1cc(C(=S)N2CCCCC2)ccc1OS(=O)(=O)c1ccc(Br)cc1 | 4% | -2% | -15% | 17% | 15% | -16%[59 µM]
CCN1CCN(Cc2nc3cc(NC(=O)c4cccc([N+](=O)[O-])c4)ccc3n2CC)CC1 | -15% | . | -12% | . | 22% | -34%[59 µM]
O=C(NC(=S)Nc1ccc(F)cc1)c1ccc2c(c1)OCCO2 | ? | -22% | -29% | 2% | 23% | ?
COc1ccc(N2CCN(S(=O)(=O)c3cccs3)CC2)cc1 | -35% | 1% | -34% | 2% | -9% | 25µM*
O=C(CNS(=O)(=O)c1ccc(Cl)cc1)NC1CCCCC1 | -5% | -1% | -10% | . | 41% | 2%[59 µM]
Cc1cccc(C(=O)Nc2c(C(=O)NCc3ccc(Cl)cc3)sc3nc(C)cc(C)c23)c1 | -12% | . | -9% | . | 17% | 14%[59 µM]
CC(C)c1cc(C(=O)O)c2cnn(C(C)C)c2n1 | -4% | 27µM* | ? | 6% | 19% | -30%
COc1ccc(OC)c(Nc2c3c(nc4ccccc24)CCC3)c1 | -29% | -4% | ? | -3% | 8% | -4%
CC(NC(=O)CCC(=O)Nc1ccccc1O)c1ccccc1 (stereo not given) | . | 0% | 9% | . | 36% | .
SMILES | BAZ2B inh | PLK1 PBD inh | JMJD2A Tudor inh | Sfp inh | HP1b binding inh | G9a inh
Cn1c(C(=O)NCCCN2CCN(c3ccccc3F)CC2)cc2c(=O)n(C)c3ccccc3c21 | -14% | -5% | ? | -8% | 13% | 50µM*
COc1ccc(/C=C/C(=O)C2C(=O)C=C(C)OC2=O)cc1O (stereo not given) | 50µM* | -12% | -23% | 5% | -17% | -23%[59 µM]
Cc1nc(NCc2ccccc2)c2nc(-c3ccccc3)n(CCCN(C)C)c2n1 | . | . | . | 39% | . | .
O=C(c1cc(Br)ccc1Cl)N1CCN(c2ncccn2)CC1 | 11% | 30µM* | ? | -8% | 5% | -6%
CCN(CC)c1ncnc2sc3c(c12)CCC3 | -7% | -8% | 10% | -4% | 33% | 40µM*
O=C(O)/C(=C/c1ccco1)c1ccccc1 | -11% | . | . | 22µM* | . | ?
CCn1c(CC(=O)Nc2ccc(F)cc2)nnc1SCC(=O)N1CCOCC1 | -12% | 30µM* | -20% | 17% | 15%[57 µM] | -39%
CC(C)(C)OC(=O)N[C@@H](Cc1ccccc1)C(=O)N[C@@H](CO)[C@H](O)[C@@H]1C[C@@H]1C(=O)NC1CC1 | -1% | -7% | 4% | 10% | 58% | .
N#Cc1c(-c2ccccc2)cc(-c2ccco2)c(C#N)c1N | -1% | . | . | 35µM* | . | ?
CC(=O)c1ccc(NC(=O)CN2C(=O)/C(=C/C=C/c3ccccc3)SC2=S)cc1 | -10% | 4% | -19% | -10% | 3% | ?
Cc1cc(-c2csc(NC(=O)C3=COCCO3)n2)c(C)n1C | -3% | ? | -22% | . | -10% | 50µM*
O=C(Nc1ccc(O)cc1C(=O)O)c1ccc2c(c1)C(=O)N(Cc1ccco1)C2=O | 50µM* | -19% | ? | 0% | -9% | ?
COc1ccc2c(c1)C(=O)[C@@H](OC(=O)Nc1cc(OC)c(OC)c(OC)c1)[C@H](c1ccc(OC)c(Br)c1)O2 | . | . | . | -6% | . | .
CON(C)S(=O)(=O)c1cccc(C(=O)Nc2ccc(S(=O)(=O)NC3=NCCCCC3)cc2)c1 | 8% | -8% | -4% | . | 11% | 50µM*
CCCCN(C(=O)c1oc2ccc(OCC)cc2c1C)c1c(N)n(CC(C)C)c(=O)[nH]c1=O | 3% | -4% | -17% | . | 17% | 6%[2.33 µM]
COc1ccc(S(=O)(=O)Nc2cccc(-c3ccc(N4CCCC4)nn3)c2)cc1F | -1% | . | -21% | . | 12%[57 µM] | 4%[59 µM]
CCCN(C(=O)CCOc1ccc(C(C)(C)C)cc1)c1c(N)n(Cc2ccccc2)c(=O)[nH]c1=O | 2% | -3% | -3% | . | 10% | ?
COc1cc(C(=O)N/N=C/c2sc(=O)n(-c3ccccc3)c2Cl)cc(OC)c1OC | -31% | 13% | -18% | 10% | 43% | -8%[59 µM]

High-throughput results: PubChem, National Center for Advancing Translational Sciences (NCATS)
